# Screening results (PubChem BioAssay)
# Shiga inhibitor = A qHTS for Small Molecule Inhibitors of Shiga Toxin; Vero cells, Shiga toxin protein synthesis inhibition reporter; inhibition, % at 38.7 µM; hit rate 9.2% among 290,000; in the data active = inhibition mostly above about 28%, no sharp cut-off; inactive = mostly below about 43%; note: 0% is about no effect
# CHX counter = Cycloheximide Counterscreen for Small Molecule Inhibitors of Shiga Toxin | cell reporter, cycloheximide protein synthesis inhibition counterscreen | max response, % | hit rate 12% among 300,000 | AID 2314, 2010; in the data active = max response mostly above about 13%, no sharp cut-off; inactive = mostly below about 14%; note: read at 38.3 µM for the half of the compounds with a filed dose; 0% is about no effect
# Pf growth 96h = Primary qHTS for delayed death inhibitors of the malarial parasite plastid, 96 hour incubation. Potency, µM (titrated, usually from 28.7 µM), inactives show at the highest dose activity change, negative = inhibition, most hits filed as inhibitors. P. falciparum luciferase reporter growth, 96 h. hit rate 6.9% among 320,000; note: potency is the fitted concentration of half-maximal effect; % is set by controls: 0 for no effect and ±100 for the full control effect
#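 Erythrocytes infected with luciferase-expressing P. falciparum were dispensed at 2% hematocrit and 0.05% parasitemia (final), then incubated with compounds 96 hours at 37 C in 5% CO2. Luminescence after detection reagent addition reported growth.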
# HCMV antiviral = qHTS Assay for inhibitors of the human cytomegalovirus (HCMV). HFF cells, HCMV-luciferase reporter, 72 h; stronger effect = lower value. hit rate 4.5% among 410,000. activity change, negative = inhibition, % at 57.5 µM; in the data active = activity change below about -60%; inconclusive = no clear call, values can overlap the other calls; inactive = above about -39%; note: % is set by controls: 0 for no effect and ±100 for the full control effect
#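 Luciferase read-out from HCMV-luciferase-infected HFFs (MOI 1 PFU/cell) 72 h post infection at 37C; compounds added after 16 h cell attachment; activity normalized between buffer-only basal and Salinomycin (10uM) inhibitor controls.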
# Pf growth 48h = Primary qHTS for delayed death inhibitors of the malarial parasite plastid, 48 hour incubation; P. falciparum luciferase growth in erythrocytes, 48 h; Potency, µM (titrated, usually from 28.7 µM), without a hit: top-dose activity change, negative = inhibition, hits mostly inhibitors; hit rate 5.9% among 310,000; note: potency is the fitted concentration of half-maximal effect; % is set by controls: 0 for no effect and ±100 for the full control effect
#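 Compounds are pin-transferred into medium, infected erythrocytes (2% hematocrit, 0.1% parasitemia final) are added, and plates sit one parasite generation at 37 C in 5% CO2. Detection reagent is then added and luminescence measured.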
# Numbers without * were called inactive; ? = inconclusive; nt = not tested or not shown; + = active, no number. Rows were chosen to be rich in hits. Some 20% of all compounds tested hit in one or more screens of this group. Unless noted, calls come from the whole dose curve; as a rule, active = well fitted inhibition curve with a large enough effect; inconclusive = small, poorly fitted or top-dose-only effect, or another doubt; inactive = no such curve, though single readings can be large or run the other way.
SMILES,Shiga inhibitor,CHX counter,Pf growth 96h,HCMV antiviral,Pf growth 48h
CC(=O)Nc1ccc(NC(=O)COC(=O)COc2ccc3ccccc3c2)cc1,nt,nt,nt,-22.9,nt
Cc1cccc2c1cnn2C(=O)Nc1cc(F)ccc1F,59.3*,39.6*,5.5%,114.6,262.5%
CC1CC=CC2C1C(=O)N(Cc1ccccc1)C2c1cccc([N+](=O)[O-])c1 (centres undefined),-2.4,8.3,nt,nt,nt
O=C(Nc1ccccc1Br)c1ccc(N2CCCC2=O)cc1,nt,nt,165.1%,33.8,85.9%
O=C1C2CC=CCC2C(=O)N1Cc1nnc(-c2ccccc2Br)o1 (centres undefined),67.7*,26.1*,-18.6%,-25.2,-8.3%
COc1cccc(NC(=O)C2COc3ccccc3O2)c1 (centres undefined),nt,59.7*,?,83.9,81.7%
Cc1nn(C)cc1CNC(=O)c1cc2n(n1)C(C(F)(F)F)CC(c1cccs1)N2 (centres undefined),-16.1,-3.0,nt,?,-12.3%
S=C(NCc1ccncc1)Nc1ccc(Cl)c(Cl)c1,-10.0,-3.9,?,?,?
CC1=C(C(=O)N(C(C)C)C(C)C)CC(CC(=O)NC2CCCCC2)C(=O)N1Cc1ccc(C(C)(C)C)cc1 (centres undefined),nt,nt,nt,-87.7*,nt
C=CCOC(=O)c1c(C)nc2cc3c(cc2c1C)OCO3,68.6*,28.8*,44.5%,38.2,40.4%
COc1ccc(NC(=O)c2ccccc2F)cc1Cl,34.8*,29.0*,2.4%,43.4,nt
O=C(c1ccc2ccccc2n1)N1CCN(c2ccccc2)CC1,-5.0,-3.4,nt,44.1,4.2%
COc1ccccc1NC(=O)Nc1sccc1-c1nc2ccccc2s1,33.7,2.4,?,21.8,?
CC(NCc1ccccc1O)C12CC3CC(CC(C3)C1)C2 (centres undefined),0.7,-3.0,0.104µM*,-86.9*,0.0657µM*
O=C(O)c1ccccc1OS(=O)(=O)O,-2.8,0.3,nt,nt,nt
Cc1ccc(Cl)cc1NC(=S)N1CCC(c2ccccc2)C1 (centres undefined),26.9,26.2*,?,?,11.7µM*
CCOc1ccc(NC(=O)CCS(=O)(=O)c2ccc3nc(C)sc3c2)cc1,nt,nt,nt,7.1,nt
O=C1CCN(S(=O)(=O)c2cccs2)c2ccc(C(F)(F)F)cc2N1,17.0,9.6,51.6%,-32.9,-12.8%
O=C(NCc1ccco1)C12CN(Cc3ccccc3)CC1C(c1ccc([N+](=O)[O-])cc1)=NO2 (centres undefined),4.7,7.4,0.3%,18.1,11.7µM*
CC(OC(=O)C1=COCCO1)C(=O)Nc1ncc(Cl)cc1Cl (centres undefined),nt,nt,12.1%,-1.2,26.6%
O=C(NCC1CCCO1)c1ccc(Oc2ccc([N+](=O)[O-])cc2)cc1 (centres undefined),-6.0,0.4,1.47µM*,-23.2,4.4%
CC(C)CNC(=O)/C=C/C=C/CCCC/C=C/c1ccc2c(c1)OCO2,nt,nt,?,-20.2,?
O=C(N/N=C/c1ccc(COc2ccc(Br)cc2)o1)c1ccco1,+,21.8,-21.7%,1.0,?
CCOc1ccc(OCC(=O)Nc2ccccc2N2CCCC2)cc1,nt,nt,11.7µM*,-19.9,?
CCc1ccc(CNC(=O)CN2C(=O)C3CCCCN3c3ccc(C(=O)N4CCCC4)cc32)cc1 (centres undefined),nt,nt,nt,-10.5,nt
SMILES,Shiga inhibitor,CHX counter,Pf growth 96h,HCMV antiviral,Pf growth 48h
COC(=O)Cc1ccc(O)c(N)c1,5.9,-1.3,1.85µM*,-24.7,?
COc1ccc(-c2c3c(nc4sc(C(=O)Nc5cc(C)on5)c(N)c24)CCC3)cc1,-11.0,2.3,13.9%,?,4.15µM*
O=C(NC1CCCCC1)C(c1cccs1)N(CCCN1CCOCC1)C(=O)c1ccc(-c2ccccc2)[nH]1 (centres undefined),55.8*,18.8*,3.2%,-4.9,1.65µM*
CN(C)S(=O)(=O)c1cc(NC(=O)CN2CCCc3ccccc32)ccc1Cl,13.8,12.1,?,11.2,?
C=CCNC(=O)c1ccc(Cn2c(=S)[nH]c3cc4c(cc3c2=O)OCO4)cc1,1.6,-2.5,142.7%,-25.7,8.6%
CCN(Cc1nc2cc(Cl)ccc2c(=O)[nH]1)C(=O)C1CC(=O)N(c2cccc3ccccc23)C1 (centres undefined),nt,nt,?,2.7,10.4µM*
CSc1ncc(C(=O)Nc2cccc(C)c2C)c(-c2ccccc2)n1,nt,nt,nt,-15.3,nt
O=S(=O)(c1ccc(C2CCCCC2)cc1)N1CCCC1,-14.9,-3.1,?,3.5,?
CC1=C(C)C(=O)C(CCCCC#CCCCC#CCO)=C(C)C1=O,-12.4,-1.8,9.28µM*,nt,13.1µM*
O=C1C(c2cc(=O)c3ccccc3[nH]2)=C(O)c2ccccc21,136.7*,41.9*,-22.3%,12.7,-9.1%
COc1ccc2cc(C3CC(c4cccs4)=NN3S(C)(=O)=O)c(Cl)nc2c1 (centres undefined),37.4,24.1*,?,27.3,-8.6%
CC1CN(C(=O)CSc2nnc3c(Cl)cc(Cl)cn23)CC(C)O1 (centres undefined),-12.5,3.8,nt,6.7,-1.4%
CCCCCCCCCCCCOC(=O)C[N+](C)(C)C,34.0,7.3,0.0%,-7.9,?
COc1ccc(CC(=O)NCc2ccc3c(c2)CCN3C(=O)c2ccc(C)cc2)cc1OC,nt,nt,nt,-17.2,nt
Cc1cccc2sc(NC(=O)C3CC3)nc12,39.6*,22.6*,32.3%,29.5,30.9%
COc1ccc2nc(NC(=S)N(C)C)sc2c1,68.5*,46.6*,nt,?,-0.3%
O=C(N/N=C/c1oc(O)c2ccccc12)c1ccccc1,62.2*,17.4,28.8%,16.5,46.0%
COc1cc(C2CC(=O)c3cnc(N4CCN(CCO)CC4)nc3C2)cc(OC)c1OC (centres undefined),nt,nt,nt,8.2,nt
N/C(=N\OC(=O)c1cccc(Br)c1)c1ccc(Br)cc1,0.4,-0.8,1.85µM*,85.3,48.0%
CCNc1nc(NC(C)C)nc(Oc2ccc(=O)n(C)n2)n1,-7.8,0.7,26.2%,-3.0,-1.6%
Cc1cccc(/C=C(\C(=O)C(=O)O)c2ccc3ccccc3n2)c1,61.8*,45.8*,467.6%,129.5,222.9%
Cc1ccc(CNC(=O)C23CN(Cc4ccccc4)CC2C(c2ccc([N+](=O)[O-])cc2)=NO3)o1 (centres undefined),-5.1,2.2,?,68.8,?
CCCc1cc(=O)[nH]c(SCc2nc(-c3ccc(OCC)cc3)no2)n1,nt,nt,nt,-10.0,nt
Cc1cccc(NC(=O)c2cccc(S(=O)(=O)N(C)c3ccccc3)c2)n1,nt,nt,13.1µM*,39.1,7.38µM*
COCc1cc(C)nc(NCCc2ccccc2)c1C#N,24.1,23.3,-21.5%,-6.4,-47.9%
O=C(Nc1cccc(C(F)(F)F)c1)C(Sc1n[nH]c(=O)[nH]c1=O)c1ccccc1 (centres undefined),-3.6,4.7,?,-31.3,-21.3%
Cc1ccc(-c2cc(NC(=O)c3cccc(C)c3)on2)cc1,nt,nt,nt,25.7,nt
